# Reference: ChEMBL document CHEMBL3988442, “University of Dundee, Small-Polar-MMV Screening Library” (2021)
# Among all 38,000 compounds or so, about 1,200 (3.2%) showed an effect of 50% or more. The median lay at about -58%. For the sample, strong results were picked, then their nearest neighbours and some compounds at random.
# Test system: Plasmodium falciparum
# Assay: Calibr Malaria Delayed Death Assay SOP
# Assay type: functional, organism-based
# Set-up: scale not given: in the data most compounds retested in dose-response had high values
# Conditions: concentration 4.99e-06 (unit not given; other assays of the set use mol/L)
row,SMILES,Percent Effect [%]
1,COc1ncc(C2(O)CCN(Cc3cc(F)cc(F)c3)CC2)c(OC)n1,-99.52
2,O=C(NCCc1ccncc1)c1cccc(S(=O)(=O)NC2CCOC2)c1 (stereo unspecified),-7.029
3,Cc1cccc(-n2cc(CN3CCN(C)[C@@H]4CS(=O)(=O)C[C@@H]43)cn2)c1,-99.09
4,Cc1cnn(C2CN(CC(O)c3ccc(F)cc3)C2)c1 (stereo unspecified),56.46
5,CC(C)[C@@H]1CN(CCOc2ccc(Cl)cc2)C[C@H]1NS(C)(=O)=O,45.65
6,O=C1CC(c2ccc(C(=O)O)cc2)c2c(sc3c2CCCC3)N1 (stereo unspecified),-5.696
7,c1cc(-c2cnccn2)cc(-c2ccn(CCN3CCCCC3)n2)c1,41.47
8,Cc1ccc(CNC2CCN(CCc3ccncc3)CC2)s1,-5.622
9,Cc1ccc(NC(=O)CN2CCOCC2)c(F)c1,-28.6
10,CCn1cc(-c2cc(C(F)F)n3nc(CC(=O)O)nc3n2)cn1,-21.51
11,CC1=NOC(C(=O)N(C)CCCn2nc(C)cc2C)C1 (stereo unspecified),-92.45
12,COCC(C)NC(=O)CN1CCC(CO)CC1 (stereo unspecified),-50.48
13,Cc1nc(CNC2CCCN(c3cccnn3)C2)no1 (stereo unspecified),-95.1
14,CC(NCc1ccc(OCC(N)=O)cc1)c1ccc(Cl)c(Cl)c1.Cl (stereo unspecified),2.26
15,Cc1cc(CN2CCC3(CC2)CC(Nc2ncccn2)CO3)nn1C.O=C(O)C(F)(F)F (stereo unspecified),-11.8
16,Cn1cc(CNC2CCCOc3c2ccc2ccccc32)cn1 (stereo unspecified),61.58
17,CC(C)n1ccnc1C1CCN(Cc2ccc(Cl)c(F)c2)CC1,33.02
18,Cc1nc(C)c(S(=O)(=O)NC(=O)c2cccs2)s1,-74.76
19,CN(C)c1cc(C(=O)NCC2(c3ccc(F)cc3)CC2)ccn1,-97.96
20,O=C(O)C(F)(F)F.O=C(O)C(F)(F)F.c1csc(CN2CC3(CCN(Cc4ccsc4)C3)C2)n1,-42.12
21,COC[C@@]12CCC[C@@H]1CN(C(=O)CN(C)C)C2.O=C(O)C(F)(F)F,-5.547
22,Cc1cc(Cl)ccc1C(=O)N1C[C@H](C2CC2)[C@@H](N)C1,60.81
23,CC(O)CN1CCN(Cc2cccc(C(=O)N(C)C)c2)CC1 (stereo unspecified),-48.6
24,CC(NCC1CCN(CCO)CC1)c1ccc(F)c(Cl)c1 (stereo unspecified),83.31

row,SMILES,Percent Effect [%]
1,CCOCC1CN(C(=O)Cc2ccccn2)Cc2cnn(CC)c21 (stereo unspecified),-151.3
2,O=C(O)C(F)(F)F.O=C(O)C(F)(F)F.O=S(=O)(C1CC1)N1CCC2(CCCN(Cc3ccccn3)C2)C1 (stereo unspecified),8.867
3,O=C(C1CC1)N1CCC2(CC1)COCCN2Cc1ccc(F)cc1.O=C(O)C(F)(F)F,-44.57
4,COc1ccc2c(c1)[C@@H](CCNC(C)=O)CC(C)(C)O2,-172.5
5,CCCn1ncc(CN(Cc2ccsc2)Cc2ccco2)c1C,-133.4
6,Cc1ccc2nc(C(=O)N3CC(c4cccnc4)C3)cn2c1,-27.83
7,Cc1c(CN2CC[C@@H](N3CCC(O)CC3)[C@H](O)C2)[nH]c2ccc(Cl)cc12,53.46
8,Cc1ccccc1CN1CCC2(CCCN2C(=O)C(C)C)CC1,-62.94
9,NC(=O)c1ccc(CN2CCC(N3CCCC3)CC2)cc1,-126.8
10,CCC(CNC1CCN(C(C)=O)CC1)Oc1ccccc1Cl (stereo unspecified),48.49
11,COc1ccccc1CNC(=O)N1CCN(Cc2cc(C)on2)CC1,-4.63
12,Cc1nn(C)cc1-c1ccnc(N2CCCN(CC(C)C)CC2)n1,-23.38
13,COc1ccc(CNC(C)c2ccc(Cl)c(Cl)c2)c(OC)c1OC (stereo unspecified),65.05
14,Cc1ccc(N2CCC(N3C[C@@H](CN(C)C)[C@@H](CO)C3)CC2)cc1,0.06165
15,O=C(CNc1cc(-n2cnnn2)ccc1F)Nc1cc(F)ccc1F,1.352
16,O=C(Cc1cccc(Cl)c1)N[C@@H]1CCNC[C@H]1O,-79.06
17,Cc1noc(C)c1CN1C[C@@H]2CCCO[C@@H]2[C@H](Nc2ccccn2)C1.O=C(O)C(F)(F)F.O=C(O)C(F)(F)F,-37.64
18,COCC(c1ccccn1)N(C)C(=O)c1cc(-c2ccccc2O)n[nH]1 (stereo unspecified),-47.61
19,CC(C)c1n[nH]c(C(=O)Nc2ccncc2)c1Br,-170.8
20,COc1cc(-c2n[nH]c(CCN)n2)cc(OC)c1OC,-46.27
21,CN(Cc1ccccc1)CC(C)(C)NC(=O)c1ccon1,-38.2
22,COCCNC(=O)N1CCCCC1CNC(=O)Nc1ccccc1 (stereo unspecified),-90.53
23,CC(C)Nc1nc(-c2ccccc2)nc2c1CCN(C(=O)C1CC1)CC2.O=C(O)C(F)(F)F,24.24
24,CC(=O)N1CCC(NC(=O)c2cc(Cl)ccc2O)CC1,-71.2

row,SMILES,Percent Effect [%]
1,CCC[C@H]1CN(S(=O)(=O)c2cc(C)ccc2F)C[C@@H]1N,52.25
2,c1ccn2c(C3CCCN(c4ncnc5c4CCNC5)C3)nnc2c1 (stereo unspecified),74.94
3,CC(C)CNC(=O)CN(Cc1ccc(F)cc1)S(C)(=O)=O,-57.65
4,O=C(C1CCC1)N1CC[C@@H]2CN(Cc3cccnc3)S(=O)(=O)[C@@H]2CC1,-57.62
5,CS(=O)(=O)Nc1nn(Cc2ccc(F)cc2)cc1Br,-19.12
6,O=C1CC2(CCN(Cc3ccsc3)C2)CN1c1ccc2c(c1)OCO2 (stereo unspecified),-25.08
7,CN(C)C(=O)N1CCC2(CCCN(c3ncccn3)C2)C1.O=C(O)C(F)(F)F (stereo unspecified),-156.2
8,CN1CCN(S(=O)(=O)c2cccc(C#N)c2)c2ccc(F)cc21,-39.03
9,CCOCC1c2c(ncn2C)CCN1C(=O)c1cnc(C)cn1.O=C(O)C(F)(F)F (stereo unspecified),-51.51
10,CCCc1nc2c(c(C)c(C)n2Cc2cccnc2)c(N)c1CC,64.11
11,COc1ccccc1C1(CNc2nnc(C)c(C)c2C#N)CCOCC1,0.02654
12,COc1ccc(C(C(=O)O)N(C)CCN2CCCC2)c(C)c1 (stereo unspecified),-56.58
13,Cc1nccn1CCCN1CCCC(c2ccccc2)C1 (stereo unspecified),77.62
14,O=C(c1cccnc1)N1CCC2(CC1)CN(c1ccccn1)CCO2,-57.82
15,Cc1ccc(OCC(=O)NC2CCN(S(C)(=O)=O)CC2)cc1,-121.3
16,Cc1ccc(C2CCCN2CC(=O)N(CCC#N)c2ccccc2)cc1 (stereo unspecified),61.31
17,CN(Cc1nc2ccsc2c(=O)[nH]1)C[C@@H]1CCCN2CCCC[C@H]12,-24.21
18,O=c1ccc2c(n1CC1CC1)CCN(c1ncccn1)CC2,5.282
19,CN1Cc2cc(F)ccc2N(CC(C)(C)O)CCC1=O,-102.4
20,COc1ccc(CCNC(C)c2ccc3[nH]c(=O)[nH]c3c2)cc1OC (stereo unspecified),-75.57
21,Cc1cc(NCCNc2cccnc2)nc(-c2ccccc2O)n1,-179.2
22,Cc1ccc(C(=O)N2CCC3(CCC(=O)N(C(C)C)C3)CC2)c(O)c1,-20.48
23,O=C(O)C(F)(F)F.O=C(O)C(F)(F)F.c1csc(CN2CCC3(CC2)CCN(CC2CC2)CC3)n1,31.82
24,Cc1ncc2c(n1)CN(CC(=O)Nc1cc(C)on1)CC2,-14.27

row,SMILES,Percent Effect [%]
1,CCn1c(SCC(=O)O)nnc1C(C)NC(=O)c1ccc(Cl)cc1 (stereo unspecified),-146.1
2,COc1cc(C(C)NCc2scnc2C)ccc1SC(F)F (stereo unspecified),16.99
3,CC(C)Nc1ncnc2c1CCN(C(=O)NCc1cccc(F)c1)CC2,-3.86
4,Cc1n[nH]cc1C(=O)N1CCCC(c2cccc(-n3ccnc3)n2)C1 (stereo unspecified),-34.99
5,COc1cc(CNC(C)c2cccc(Cl)c2)cc(OC)c1OC (stereo unspecified),62.46
6,COCCCN1CCCN(C(C)C(=O)Nc2cccc(I)c2)CC1 (stereo unspecified),89.66
7,CC1=C(CCN2CC[C@@H](N3CCC(O)CC3)[C@H](O)C2)C(C)(C)CCC1,-51.59
8,CCCN1CCC(NCc2ccncc2)CC1,-53.14
9,Cc1ncc(CN(C)CC(O)c2ccc(Br)cc2)s1 (stereo unspecified),19.44
10,Cc1nc2sccn2c1CNc1ccc(C(=O)O)cc1,-70.26
11,O=C(CCc1ccco1)NS(=O)(=O)N1CCOc2ccccc21,-129.3
12,c1ccc(Cc2noc(CN3CCCC(Cn4cncn4)C3)n2)cc1 (stereo unspecified),-77.91
13,COC(=O)C(O)C1CCN(CCc2ccncc2)CC1 (stereo unspecified),-64.35
14,Cc1cnn(CCNCc2ccc(OCc3cscn3)cc2)c1,-21.22
15,COCc1cn([C@@H]2c3ccccc3C3(CCNCC3)[C@H]2O)nn1,-27.47
16,CN1CCC2(CC1)C(=O)N(c1cccnc1)c1ccc(F)cc12.Cl,58.26
17,O=C1c2ccccc2C(=O)N1CC(O)Cn1nc(-c2cccs2)oc1=O (stereo unspecified),1.705
18,NCC1Cc2cc(-c3cncc(C(=O)N4CCCCC4)n3)cc(F)c2O1 (stereo unspecified),51.14
19,COc1ccc(CN2CCOCC3(CCN(C4CCOCC4)C3)C2)cc1.O=C(O)C(F)(F)F.O=C(O)C(F)(F)F (stereo unspecified),59.83
20,CC(C)CC(Cc1cccc(Br)c1)C(=O)O (stereo unspecified),-132.5
21,COc1ccc(CNCC2CN(C3CC3)CCO2)cc1F (stereo unspecified),-41.72
22,O=S(=O)(c1ccc(F)cc1Cl)N1CCCC1c1ccncc1 (stereo unspecified),-22.12
23,CC(C)c1nc(N2CCC(N3CCCCCC3)CC2)c2cnn(C)c2n1,50.67
24,CN(C)C(=O)N1C[C@@H]2CC[C@H](C1)N(C/C=C/c1ccc(F)cc1)C2,56.59
